# Results taken from a collection of fitness landscapes (doi:10.1126/science.1257360).
# The full ranking holds about 140,000 sequences; the median of “enrichment ratio after two sorts for PhoP signalling” is about 0, and the highest 2% start at about 11. The sample holds the highest values, similar sequences and a random draw of the others, so the mix is not that of the screen.
# B1: PhoQ; a variant is named by its letters at X, in order, P23837 (parent)
# chain: MKKLLRLFFPLSLRVRFLLATAAVVLVLSLAYGMVALIGYSVSFDKTTFRLLRGESNLFYTLAKWENNKLHVELPENIDKQSPTMTLIYDENGQLLWAQRDVPWLMKMIQPDWLKSNGFHEIEADVNDTSLLLSGDHSIQQQLQEVREDDDDAEMTHSVAVNVYPATSRMPKLTIVVVDTIPVELKSSYMVWSWFIYVLSANLLLVIPLLWVAAWWSLRPIEALAKEVRELEEHNRELLNPATTRELTSLVRNLNRLLKSERERYDKYRTTLTDLTHSLKTPLXXLQXXLRSLRSEKMSVSDAEPVMLEQISRISQQIGYYLHRASMRGGTLLSRELHPVAPLLDNLTSALNKVYQRKGVNISLDISPEISFVGEQNDFVEVMGNVLDNACKYCLEFVEISARQTDEHLYIVVEDDGPGIPLSKREVIFDRGQRVDTLRPGQGVGLAVAREITEQYEGKIVAGESMLGGARMEVIFGRQHSAPKDE
# Variants of: B1
# Assay: enrichment ratio after two sorts for PhoP signalling (ratio (wild type AVST 3.29)); higher = more functional
# Conditions: with PhoP (E. coli)
row,Variant,enrichment ratio
1,PENI,≤ 0.25
2,PNLE,≤ 0.25
3,DQCP,≤ 0.25
4,HGEI,≤ 0.25
5,SWKP,≤ 0.25
6,WESM,≤ 0.25
7,SEAD,5.48
8,SEAA,14.3
9,KYLD,≤ 0.25
10,STAA,4.26
11,SENT,2.04
12,YTLY,1.95
13,SPLD,≤ 0.25
14,SEET,6.48
15,SEAT,13.6
16,SELD,14
17,SPLY,≤ 0.25
18,STLY,13.1
19,DWIM,≤ 0.25
20,NPSS,≤ 0.25
21,FFHH,0.731
22,TYSH,1.78
23,NQDR,≤ 0.25
24,LYHC,≤ 0.25
25,YVNL,≤ 0.25

row,Variant,enrichment ratio
1,RKNY,≤ 0.25
2,MNMF,≤ 0.25
3,FCKG,≤ 0.25
4,HNNH,≤ 0.25
5,MKCC,≤ 0.25
6,HKNH,≤ 0.25
7,AKCC,15.2
8,TKCC,13.1
9,HKCC,≤ 0.25
10,HNCC,≤ 0.25
11,ANCC,0.324
12,TKNH,11.4
13,HKNI,≤ 0.25
14,TKNW,≤ 0.25
15,TKNI,13.3
16,KKAH,≤ 0.25
17,LSQM,≤ 0.25
18,NLVR,≤ 0.25
19,SGPQ,≤ 0.25
20,FWSM,≤ 0.25
21,VAFK,≤ 0.25
22,MYIN,≤ 0.25
23,EPPF,≤ 0.25
24,IMLD,≤ 0.25
25,KKNM,≤ 0.25

row,Variant,enrichment ratio
1,NQCC,≤ 0.25
2,EQCC,≤ 0.25
3,AQCC,32.6
4,TKNM,31.9
5,HKNM,≤ 0.25
6,TTTI,22.1
7,ITTI,≤ 0.25
8,TTTA,5.71
9,GVTI,4.7
10,GTTI,13.5
11,YTTI,≤ 0.25
12,PPTP,≤ 0.25
13,RGSI,≤ 0.25
14,NISI,≤ 0.25
15,GSTG,≤ 0.25
16,NGSI,≤ 0.25
17,GGSI,12.3
18,TGSI,19.6
19,GQSI,≤ 0.25
20,GSSK,≤ 0.25
21,GSSI,14.1
22,MYCI,≤ 0.25
23,LDCF,≤ 0.25
24,DHSM,≤ 0.25
25,GTII,13.8

row,Variant,enrichment ratio
1,YTII,≤ 0.25
2,GCII,18.2
3,GYII,0.285
4,GGII,1.19
5,GNII,8.44
6,DMAN,≤ 0.25
7,TMAM,26.9
8,TMAN,18.9
9,NMAK,≤ 0.25
10,KMAN,≤ 0.25
11,TMAK,16.1
12,TMPM,≤ 0.25
13,HAAK,≤ 0.25
14,KMAM,≤ 0.25
15,TMNM,35
16,KMNM,≤ 0.25
17,TMIM,≤ 0.25
18,HYTR,≤ 0.25
19,LWGW,≤ 0.25
20,NTYY,≤ 0.25
21,YIFC,≤ 0.25
22,CVCM,≤ 0.25
23,TMGM,3.21
24,TMWM,≤ 0.25
25,TMTM,17.1

row,Variant,enrichment ratio
1,TWYG,≤ 0.25
2,QGFA,1.27
3,QPGF,≤ 0.25
4,QIGF,12.5
5,QGFF,13.9
6,QEGF,≤ 0.25
7,FFGF,≤ 0.25
8,FFFF,≤ 0.25
9,QIHF,≤ 0.25
10,QGGF,18.4
11,LRWS,≤ 0.25
12,ITEW,≤ 0.25
13,ELKD,≤ 0.25
14,HCGH,≤ 0.25
15,NAPY,≤ 0.25
16,CIWI,≤ 0.25
17,CIMV,12.9
18,CITA,12.4
19,CICV,0.57
20,CITI,≤ 0.25
21,CIFA,≤ 0.25
22,TNDF,≤ 0.25
23,YDRL,≤ 0.25
24,VIWT,≤ 0.25
25,WDYR,≤ 0.25

row,Variant,enrichment ratio
1,GTGM,6.32
2,GDCG,≤ 0.25
3,RIRE,≤ 0.25
4,QEYL,1.39
5,QTNS,0.432
6,KSYL,≤ 0.25
7,QTNY,17.5
8,QGDH,≤ 0.25
9,QTPM,≤ 0.25
10,QTNL,10.8
11,QTGM,12
12,QSYL,13.9
13,QTDH,29.3
14,QTGD,≤ 0.25
15,QTDS,8.33
16,DLEK,≤ 0.25
17,IPTS,≤ 0.25
18,VIYV,≤ 0.25
19,KMFH,≤ 0.25
20,KSEQ,≤ 0.25
21,TVLM,0.847
22,KYWW,≤ 0.25
23,KESK,≤ 0.25
24,KVEK,≤ 0.25
25,KTHS,0.436

row,Variant,enrichment ratio
1,VEPK,≤ 0.25
2,QTRL,≤ 0.25
3,QGYL,9.62
4,QTWL,21.9
5,QTPA,≤ 0.25
6,QTHF,3.14
7,QTYI,12.9
8,QGWL,2.29
9,QTYL,12.8
10,FDYL,≤ 0.25
11,PSTY,≤ 0.25
12,DPTW,≤ 0.25
13,RMLN,≤ 0.25
14,HIRM,≤ 0.25
15,SECT,24.6
16,WLCT,≤ 0.25
17,SACT,14
18,PLCT,≤ 0.25
19,SLCT,19.2
20,TECT,5.22
21,SRCT,≤ 0.25
22,KYCT,≤ 0.25
23,IACT,≤ 0.25
24,HEHS,≤ 0.25
25,NPLN,≤ 0.25

row,Variant,enrichment ratio
1,KDNG,≤ 0.25
2,TGQY,5.59
3,SYEM,≤ 0.25
4,LFDK,≤ 0.25
5,LFMM,≤ 0.25
6,YGQR,≤ 0.25
7,GEAT,14.1
8,GEAS,9.56
9,GEYT,0.289
10,GENY,≤ 0.25
11,GEAY,23.4
12,GETA,≤ 0.25
13,GELT,11.2
14,GETT,16.2
15,GNTT,2.98
16,GEAA,11.4
17,GEGD,≤ 0.25
18,GEYI,≤ 0.25
19,MCVP,≤ 0.25
20,LYDV,≤ 0.25
